Most compounds without a hit are left out; they make up all but 2.3% or so of the library.
MCL1-BIM inh: disrupts human MCL1 binding to BIM-BH3 peptide; GST-MCL1 / FITC-Bim-BH3 fluorescence polarization; inhibition, % at 10.9 µM; 320,000 tested, 0.68% active;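 active means inhibition above the mean inhibition of all tested compounds plus 3 SD, set per campaign, cut at about 40% in these data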;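 further: higher means more loss of mP so more displacement of Bim peptide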
Target sequence (Q07820 whole entry, looked up): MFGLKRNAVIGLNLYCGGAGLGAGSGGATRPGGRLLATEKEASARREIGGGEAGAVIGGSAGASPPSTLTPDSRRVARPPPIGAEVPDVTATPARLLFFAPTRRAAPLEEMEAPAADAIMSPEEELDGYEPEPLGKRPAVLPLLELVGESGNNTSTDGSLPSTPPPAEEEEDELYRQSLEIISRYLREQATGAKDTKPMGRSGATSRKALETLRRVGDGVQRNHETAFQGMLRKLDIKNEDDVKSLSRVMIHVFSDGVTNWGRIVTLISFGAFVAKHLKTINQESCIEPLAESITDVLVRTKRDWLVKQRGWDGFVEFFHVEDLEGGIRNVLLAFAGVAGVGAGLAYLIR
Mcl1-Bid inh: Mcl-1/Bid interaction inhibition; 220,000 tested, 0.97% active; TR-FRET Mcl-1/Bid-Dy647 peptide binding, 1536-well; inhibition, % at 21.7 µM; AID 1021;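 active means compounds that cut the binding signal by more than half at the single screening dose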;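 further: His-tagged Mcl-1 with europium anti-His antibody binding Bid BH3 peptide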
GLD-1 TGE inh: GLD-1-TGE RNA interaction inhibition (C. elegans) | inhibition, % at 5.96 µM | purified GLD-1 + fluorescein TGE RNA, fluorescence polarization | Q17339 | 320,000 tested, 0.44% active;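 active means percent inhibition above a per-plate cutoff, the plate mean of test compounds plus 3 SD, cut at about 30% in these data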
Target sequence (Q17339 whole entry, looked up): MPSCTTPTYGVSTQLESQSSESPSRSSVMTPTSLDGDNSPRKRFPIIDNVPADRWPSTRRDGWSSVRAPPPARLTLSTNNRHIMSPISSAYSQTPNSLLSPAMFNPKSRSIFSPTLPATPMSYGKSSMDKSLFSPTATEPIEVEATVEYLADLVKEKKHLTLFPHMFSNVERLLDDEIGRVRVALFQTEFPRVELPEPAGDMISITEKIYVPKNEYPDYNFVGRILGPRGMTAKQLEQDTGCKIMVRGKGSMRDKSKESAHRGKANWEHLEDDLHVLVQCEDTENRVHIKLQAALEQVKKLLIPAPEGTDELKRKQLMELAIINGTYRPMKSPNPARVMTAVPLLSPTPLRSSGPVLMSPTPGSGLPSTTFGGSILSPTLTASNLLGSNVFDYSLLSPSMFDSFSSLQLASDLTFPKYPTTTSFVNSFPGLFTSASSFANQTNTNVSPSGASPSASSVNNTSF
Mcl-1 Bim block: human Bim-Mcl-1 interaction inhibition; Q07820; Bead-based flow cytometry, Bim peptide-Mcl-1 binding; AID 1009; 190,000 tested, 0.1% active; inhibition, % at 10 µM; in the data active means inhibition above about 40%
BCLXL inh: blocks human Bcl-xL binding to Bim BH3 peptide. Q07817. GST-Bcl-xL / FITC-Bim BH3 peptide fluorescence polarization. inhibition, % at 10.9 µM. 320,000 tested, 0.7% active. AID 2129;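 active means inhibition above the mean of all tested compounds plus 3 SD, cutoff set per campaign, cut at about 30% in these data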;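 further: inhibitors lower millipolarization by displacing the labeled peptide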
Mcl1-Noxa inh: disrupts binding of human Mcl-1 to Noxa peptide. Q07820. TR-FRET Mcl-1/Noxa peptide binding, 2 h. inhibition, % at 21.7 µM. 220,000 tested, 1.5% active;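 active means compounds that cut the protein-peptide binding signal by more than 50% relative to plate controls in a single-dose test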;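 further: His-tagged Mcl-1 with rhodamine Noxa BH3 peptide and terbium anti-His antibody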
Each line names hits and unclear results; the compound was inactive in the other large screens.

Cc1ccc(N2C(=O)NC(=O)/C(=C\c3ccc([N+](=O)[O-])o3)C2=O)cc1	Mcl1-Noxa inh 69.7
COc1cc(/C=C/[N+](=O)[O-])ccc1O	Mcl1-Noxa inh 51
c1ccc(-c2ccc(-c3n(-c4ccccn4)c4ccccc4[n+]3-c3ccccn3)cc2)cc1	Mcl1-Noxa inh 86.8 (no result: MCL1-BIM inh, GLD-1 TGE inh, BCLXL inh)
O=C1NC(=S)NC(=O)C1=Cc1cccn1-c1ccc(O)cc1	Mcl1-Noxa inh 76.3 (no result: MCL1-BIM inh, GLD-1 TGE inh, BCLXL inh)
CC(NS(C)(=O)=O)c1nnc2n1-c1ccc(Br)cc1C(c1ccccc1Cl)=NC2 (configuration not stated)	none (no result: Mcl1-Bid inh, Mcl-1 Bim block, Mcl1-Noxa inh)
C=CP(=O)(O)c1ccccc1	Mcl1-Bid inh 55.4
COc1ccc(N2C(=O)NC(=O)/C(=C\c3cn(C)c4ccccc34)C2=O)cc1	BCLXL inh 34.4 (no result: Mcl1-Bid inh, Mcl-1 Bim block, Mcl1-Noxa inh)
Cc1ccc(N2C(=O)/C(=C/N3CCN(C(=O)c4ccco4)CC3)C(=O)NC2=S)cc1C	none
O=c1[nH]c(=S)[nH]c(O)c1N=Nc1ccc(SC(F)F)cc1	none (no result: Mcl-1 Bim block)
O=c1[nH]c(=S)[nH]c(O)c1N=Nc1ccc(S(=O)(=O)N2CCc3ccccc32)cc1	Mcl1-Noxa inh 56.1
CN(C)[C@@H]1C(=O)C(C(N)=O)=C(O)[C@@]2(O)C(=O)C3=C(O)c4c(O)cccc4[C@@](C)(O)[C@H]3[C@H](O)[C@@H]12	MCL1-BIM inh active, Mcl1-Bid inh 71.7, GLD-1 TGE inh 92.8, BCLXL inh 153.4, Mcl1-Noxa inh 111.3
Cc1ccc(S(=O)(=O)NCCC(=O)Nc2ccc(Cl)cc2C(=O)c2ccccc2)cc1	none
CCS(=O)(=O)NCc1nnc2n1-c1ccc(Br)cc1C(c1ccccc1Cl)=NC2	none (no result: Mcl1-Bid inh, Mcl-1 Bim block, Mcl1-Noxa inh)
Cc1ccc(N2C(=O)NC(=O)/C(=C/c3cnc(-c4ccccc4)nc3)C2=O)cc1C	Mcl1-Noxa inh 75
COC(=O)C1C2c3ccccc3OC1(C)N=c1s/c(=C/c3cnn(C)c3C)c(=O)n12 (configuration not stated)	Mcl-1 Bim block 64.0
COC(=O)C1=Nc2ccccc2/C1=C\c1c(O)n(-c2ccc(Br)cc2)c(=O)[nH]c1=O	Mcl1-Noxa inh 77.2
CSc1ccc(C(=O)C2CCCN(CCCn3cccn3)C2)cc1 (configuration not stated)	Mcl1-Bid inh 65.2
COc1cc2c(cc1O)C[C@H]1NCCc3cc4c(c-2c31)OCO4	Mcl1-Noxa inh 78.8
COc1ccc(/C=C2/C(=O)NC(=O)N(c3ccccc3)C2=O)cc1CN1C(=O)c2ccccc2C1=O	none (no result: Mcl-1 Bim block)
COc1ccc2c(c1)CC1(CN2C)C(=O)NC(=O)N(CCc2ccccc2)C1=O (configuration not stated)	none
O=C(O)C1CN2CCC1CC2 (configuration not stated)	BCLXL inh 33
COc1cc2c(cc1OC)-c1c3c(cc4c1[C@@H](C2)N(C)CC4)OCO3	none
COc1ccccc1N1C(=O)NC(=O)/C(=C/c2ccc([N+](=O)[O-])s2)C1=O	none (no result: Mcl-1 Bim block)
CC[C@H]1CN(C)C[C@@]2(C(=O)OC)Cc3c([nH]c4ccccc34)C(=O)C[C@@H]12	none (no result: Mcl1-Bid inh, Mcl-1 Bim block, Mcl1-Noxa inh)
COc1ccc(OC)c(C(O)C2CCCCN2)c1 (configuration not stated)	none (no result: Mcl1-Bid inh, Mcl-1 Bim block, Mcl1-Noxa inh)
O=c1[nH]cc(COCC(F)(F)C(F)(F)C(F)(F)F)c(=O)[nH]1	none
COc1ccc(Cn2c(N)c(C(=O)NCc3ccco3)c3nc4ccccc4nc32)cc1	Mcl1-Noxa inh 71
COc1ccc2[nH]c(C)c(CCNCc3cccnc3)c2c1	MCL1-BIM inh 41, BCLXL inh 42 (no result: Mcl1-Bid inh, Mcl-1 Bim block, Mcl1-Noxa inh)
O=C1CN=C(c2ccccc2Cl)c2cc(Br)ccc2N1	none (no result: Mcl1-Bid inh, Mcl-1 Bim block, Mcl1-Noxa inh)
OC(CNCCc1c[nH]c2ccccc12)c1ccccc1 (configuration not stated)	none (no result: Mcl1-Bid inh, Mcl-1 Bim block, Mcl1-Noxa inh)
CC(=O)OC1CC[C@]2(C#N)[C@H]3CC[C@]4(C)[C@H](C5C=CC(=O)O5)CCC4(O)C3CCC2(O)C1 (some centres not stated)	none (no result: Mcl1-Bid inh, Mcl-1 Bim block, Mcl1-Noxa inh)
Cc1ccc(S(=O)(=O)N2CN3CCN(C3)C2)cc1	Mcl1-Bid inh 79
O=c1[nH]c(=O)n(-c2ccccc2)c(O)c1/C=C1/C(c2ccccc2)=Nc2ccccc21	none
CN(C)C(Cc1ccccc1)C(=O)c1cccs1 (configuration not stated)	Mcl-1 Bim block 48 (no result: MCL1-BIM inh, GLD-1 TGE inh, BCLXL inh)
CCC1=Nc2cc(C(=O)N3CCC4(CC3)OCCO4)ccc2Sc2ccc(Br)cc21	none (no result: Mcl1-Bid inh, Mcl-1 Bim block, Mcl1-Noxa inh)
CN1C(=O)/C(=C/c2cccn2-c2ccc3ccccc3c2)C(=O)NC1=S	none
CC1CCN(CC#CCOc2ccc(Cl)cc2)CC1	none (no result: Mcl1-Bid inh, Mcl-1 Bim block, Mcl1-Noxa inh)
O=c1[nH]c(Cl)ccc1CN1CCOCC1	none (no result: Mcl1-Bid inh, Mcl-1 Bim block, Mcl1-Noxa inh)
Cc1nn(Cc2ccccc2)c(C)c1C(=O)OCC(=O)Nc1cc(S(C)(=O)=O)ccc1Cl	none
CCCc1nnc(NC(=O)CCC(=O)N2CCC3(CC2)OCCO3)s1	MCL1-BIM inh 43.7, BCLXL inh 54.5 (no result: Mcl-1 Bim block)
OCC1CO1 (configuration not stated)	none (no result: Mcl1-Bid inh, Mcl-1 Bim block, Mcl1-Noxa inh)
O=C1NC(=O)N(c2ccccc2)C(=O)/C1=C\c1ccccc1[N+](=O)[O-]	none (no result: Mcl-1 Bim block)
Cc1ccc(C)c(OCc2cc(C(=O)N3C[C@H]4C[C@@H](C3)c3cccc(=O)n3C4)no2)c1	none (no result: Mcl1-Bid inh, Mcl-1 Bim block, Mcl1-Noxa inh)
O=C1C=Cc2ccccc2C1=O	Mcl1-Noxa inh 72.7
CCCN1CCCC(C(=O)c2cc(C)c(OC)c(C)c2)C1 (configuration not stated)	none (no result: Mcl1-Bid inh, Mcl-1 Bim block, Mcl1-Noxa inh)
CCC(C)N1C(=O)NC(=O)C2(Cc3c(ccc4ccccc34)N(C)C2)C1=O (configuration not stated)	Mcl1-Noxa inh 59
Cc1ccc(S(=O)(=O)N2CC2(C)CCl)cc1 (configuration not stated)	none (no result: Mcl-1 Bim block)
Cc1ccc(N2C(=O)NC(=O)/C(=C\c3ccc(N4CCOCC4)cc3)C2=O)cc1	none
O=C(c1cccs1)C1CN2CCC1CC2 (configuration not stated)	none
O=C1NC(=S)N(Cc2ccco2)C(=O)/C1=C\c1cccs1	Mcl1-Bid inh 96.9, Mcl1-Noxa inh 97.1 (no result: MCL1-BIM inh, GLD-1 TGE inh, BCLXL inh)
CCN1C(=O)C(=C/C=C/c2ccco2)C(=O)N(CC)C1=S	Mcl1-Noxa inh 73
Cc1ccc(N2C(=O)/C(=C/c3ccc(CN(CCC#N)S(C)(=O)=O)o3)C(=O)NC2=S)cc1	Mcl1-Noxa inh 68.8
COc1ccc(OC)c(-n2c(O)c(/C=C3\C(C)=Nc4ccccc43)c(=O)[nH]c2=O)c1	none (no result: Mcl-1 Bim block)
Cc1cc(C)c2c(c1)-c1cc(C)nn1C(c1cccnc1)N2 (configuration not stated)	none
Cc1ccc2c(c1)C1CN(C)CCC1N2C(=O)Nc1cccc(Cl)c1 (configuration not stated)	Mcl1-Noxa inh 98.8
O=C1NC(=O)N(c2ccccc2)C(=O)/C1=C\c1ccc2c3c(cccc13)CC2	Mcl1-Noxa inh 81.0
COc1ccc(/C=C2/C(=O)NC(=S)N(C3CC3)C2=O)cc1CN1C(=O)c2ccccc2C1=O	Mcl1-Noxa inh 95.3
CC(C)C1(C)N=C(c2ncccc2C(=O)O)NC1=O (configuration not stated)	Mcl1-Bid inh 85
CN1CCC(N(C)c2nc(-c3ccccc3)nc3ccccc23)CC1	Mcl1-Noxa inh 52
COc1ccc(N2C(=O)NC(=O)/C(=C/c3ccc([N+](=O)[O-])s3)C2=O)cc1	Mcl1-Noxa inh 51.4 (no result: Mcl-1 Bim block)

Screening results (PubChem BioAssay)
